# PubChem BioAssay (NCATS)
# Inconclusive results are not listed. Unmarked numbers belong to inactive results. The source made the active and inactive calls. Calls come from the whole dose curve; as a rule, active = well fitted inhibition curve with a large enough effect; inconclusive = small, poorly fitted or top-dose-only effect; inactive = flat fitted curve, though single readings scatter. Where a SMILES comes first, the peptide text is derived from it.
# Test: P-glycoprotein substrates identified in KB-8-5-11 adenocarcinoma cell line, qHTS therapeutic library screen (AID 1346987); note: nearly all actives have a fitted effect of over 65% in size
# Settings: KB-8-5-11 (P-gp overexpressing) viability, CellTiter-Glo, 72 h; series mostly up to 44.5 µM; activity change, negative = cytotoxicity: at the top concentration
# Procedure, shortened: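 Human cervical adenocarcinoma KB-8-5-11 cells, selected in colchicine to over-express P-gp and assayed without it, were exposed for 72 h to titrated compounds. An ATP-based luminescent viability signal gave AC50.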
# % is set by controls: 0 for no effect and ±100 for the full control effect.
SMILES,outcome,"activity change, negative = cytotoxicity",Potency
CC(C)(O)C1CC=C(C(=O)OCC2OC(Oc3c(O)cc(C(=O)O)cc3O)C(O)C(O)C2O)CC1 (stereo not given),inactive [at 17.3 µM],,
C[C@@H](O)[C@H](N)C(=O)N1CCC[C@H]1C(=O)N1CCC[C@H]1C(=O)N[C@H](C(N)=O)[C@@H](C)O (H-TPPT-NH2),inactive [at 9.29 µM],,
CC(=O)OC[C@]1(O)[C@H]2[C@H](OC(=O)CC(C)C)OC=C(CO[C@@H]3O[C@H](CO)[C@@H](O)[C@H](O)[C@H]3O)[C@H]2C[C@@H]1O,inactive [at 17.3 µM],,
CC1=CC(=O)CC(C)(CO[C@@H]2O[C@H](CO)[C@@H](O)[C@H](O)[C@H]2O)C1(O)/C=C/C(C)=C/C(=O)O (stereo not given in full),inactive [at 17.3 µM],,
CC1(C)CC2C(C1)C1(C)CCC13OC3(CO)C2O (stereo not given),,3.52%,
Nc1ncnc2c1ncn2[C@H]1CCCO1,inactive,,
CC(C)(C)NCC(O)COc1cccc2c1CCCC2=O (stereo not given),inactive,,
C=C(C)[C@H]1C[C@@H](O)C(=C)CC[C@@H](O)C(=C)[C@@H](O)C1,,6.62%,
CC(=O)NCCCCn1c2c(c3ccccc31)C(=O)NCC2,inactive,,
N[C@H]1C[C@H]1c1ccc(-c2cccc(O)c2)cc1,,,inactive
C[C@@H]1O[C@@H](OC[C@H]2O[C@@H](OCCc3ccccc3)[C@H](O)[C@@H](O)[C@@H]2O)[C@H](O)[C@H](O)[C@H]1O,inactive [at 17.3 µM],,
OC[C@H]1O[C@@H](Oc2cc(O)cc(/C=C/c3ccc(O)cc3)c2)[C@H](O)[C@@H](O)[C@@H]1O,,9.73%,
C=C1CC2(C(=O)O)CC1CCC2C1(C)CCCC2(C)C(=O)OC(O)C21 (stereo not given),inactive,,
CC1(CO)CC[C@]2(C(=O)O[C@@H]3O[C@H](CO)[C@@H](O)[C@H](O)[C@H]3O)CC[C@]3(C)C(=CCC4[C@@]5(C)CC[C@H](O[C@@H]6O[C@H](C(=O)O)[C@@H](O)[C@H](O)[C@H]6O)C(C)(C)C5CC[C@]43C)C2C1 (stereo not given in full),,7.12% [at 9.29 µM],
C[C@@H]1O[C@@H](O[C@H]2[C@H](OC(=O)[C@]34CCC(C)(C)C[C@H]3C3=CCC5[C@@]6(C)C[C@H](O)[C@H](O[C@@H]7O[C@H](CO)[C@@H](O[C@@H]8O[C@H](CO)[C@@H](O)[C@H](O)[C@H]8O)[C@H](O)[C@H]7O)[C@@](C)(CO)C6[C@H](O)C[C@@]5(C)[C@]3(C)C[C@H]4O)OC[C@H](O)[C@@H]2O)[C@H](O)[C@H](O)[C@H]1O[C@@H]1OC[C@@H](O)[C@H](O[C@@H]2OC[C@](O)(CO)[C@H]2O)[C@H]1O (stereo not given in full),inactive [at 9.29 µM],,
COC(=O)C1=COC(OC2OC(CO)C(O)C(O)C2O)C2C1CC(OC(=O)C(O)CC(=O)O)C2C (stereo not given),inactive [at 17.3 µM],,
CO[C@@H]1CC[C@H](OC[C@]2(COC(=O)c3ccc(C)[nH]3)[C@H](OC(C)=O)CC[C@@]3(C)[C@@H]4CC=C(C)[C@@H](C5=C(O)C(=O)OC5O)[C@]4(C)CC[C@@H]32)O[C@H]1C (stereo not given in full),,6.48% [at 17.3 µM],
COc1ccc2c(c1)OC[C@]1(O)c3cc4c(cc3O[C@H]21)OCO4,inactive,,
O=C(/C=C/c1ccc(O)cc1)OCC1=C[C@@H](O)[C@@H]2C=CO[C@@H](O[C@@H]3O[C@H](CO)[C@@H](O)[C@H](O)[C@H]3O)[C@H]12,inactive [at 17.3 µM],,
COc1ccc2c(c1O)OC[C@H]1c3ccc(O)cc3O[C@@H]21,inactive,,

SMILES,outcome,"activity change, negative = cytotoxicity",Potency
CC(C)=CCCC1(C)Oc2cc3c(c4c2C2C(O4)C(C)(O)CCC21)CN(C(CCC(=O)O)C(=O)O)C3=O (stereo not given),,8.28% [at 17.3 µM],
CC1=C2C3OC(=O)C(C)C3(O)CCC2(C)CCC1=O (stereo not given),,0.656%,
NC1CCC(N[C@@H]2C[C@H]2c2ccccc2)CC1 (stereo not given in full),inactive,,
CCOc1nc2cccc(C(=O)OCc3oc(=O)oc3C)c2n1Cc1ccc(-c2ccccc2-c2noc(O)n2)cc1,,3.72%,
COC(=O)CC1(O)C(=O)Nc2ccccc21 (stereo not given),inactive,,
COc1cc(C(C)=O)ccc1O[C@@H]1O[C@H](CO[C@@H]2O[C@@H](C)[C@H](O)[C@@H](O)[C@H]2O)[C@@H](O)[C@H](O)[C@H]1O,inactive [at 17.3 µM],,
O=C(O)c1ccc(CCCc2ccc(OCCc3ccc(F)cc3)cc2)o1,inactive,,
CC(=O)[C@@H]1CC[C@]2(C(=O)O)CC[C@]3(C)C(CCC4[C@@]5(C)CC[C@H](O)C(C)(C)C5CC[C@]43C)C12 (stereo not given in full),inactive [at 17.3 µM],,
CC(C)CC(=O)n1cc(C(N)=O)c(=O)cc1C(O)c1ccccc1 (stereo not given),,5.49%,
COC(=O)C1=CO[C@@H](O[C@@H]2O[C@H](CO)[C@@H](O)[C@H](O)[C@H]2O)[C@@H]2[C@@H](C)[C@@H](O)C[C@H]12,,3.43%,
CC1(C)C(=O)C(C)(C)c2cc(C(=O)Nc3ccc(C(=O)O)cc3)ccc21,inactive,,
CC1CC(O)CC(C)(C)C1(O)CCO (stereo not given),inactive [at 93.4 µM],,
CC1(CO)CC[C@]2(C(=O)O[C@@H]3O[C@H](CO)[C@@H](O)[C@H](O)[C@H]3O)CC[C@]3(C)C(=CCC4[C@@]5(C)C[C@H](O)[C@H](O[C@@H]6OC[C@@H](O)[C@H](O)[C@H]6O)[C@@](C)(CO)C5CC[C@]43C)C2C1 (stereo not given in full),inactive [at 9.29 µM],,
C/C(=C\CO)CC/C=C(\C)C(=O)O[C@H]1[C@H](OC2OC=C(C(=O)O)C3CCC(C)(O)C23)O[C@H](CO)[C@@H](O)[C@@H]1O (stereo not given in full),inactive [at 17.3 µM],,
CC(C)c1nc(N(C)S(C)(=O)=O)nc(-c2ccc(F)cc2)c1/C=C/[C@@H](O)C[C@@H](O)CC(=O)O,,1.75%,
CC12CCC3C(C)(C)C(O)CCC3(C)C1Cc1c(oc(C(=O)O)cc1=O)O2 (stereo not given),,3.19%,
C[C@@H]1CC[C@]2(C(=O)O)CC[C@]3(C(=O)O)C(=CCC4[C@@]5(C)CC[C@H](O[C@@H]6O[C@@H](C)[C@H](O[C@@H]7O[C@H](CO)[C@@H](O)[C@H](O)[C@H]7O)[C@@H](O)[C@H]6O)C(C)(C)C5CC[C@]43C)C2[C@H]1C (stereo not given in full),inactive [at 17.3 µM],,
CC(C)C1=CC2=CCC3[C@](C)(CCC[C@@]3(C)C(=O)O)C2CC1O (stereo not given in full),,8.09%,
CC1=CC(=O)C2C(C)(C)CC(O)CC2(C)C1CO (stereo not given),inactive,,
C=C1CC23CC1(O)CCC2C1=CC2OC(=O)C(C)(C2O)C1C3C(=O)O (stereo not given),,4.79%,
